Screens deposited in PubChem BioAssay by The Scripps Research Institute Molecular Screening Center.
DAX1 inh-1 = DAX1 (NR0B1) inhibitors on StAR promoter, primary screen, cell-based, luminescence, SF-1 (NR5A1), full-length DAX-1; inhibition, % at 6.8 µM; HEK293T StAR-luciferase reporter, SF-1/DAX-1 repression relief; 1.1% of 370,000 active;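 active means inhibition above the mean over all tested compounds plus 3 SD, cut at about 3.6% in these data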;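 further: 0% = DAX-1 cells with DMSO and 100% = cells lacking DAX-1 with DMSO; higher inhibition means more luminescence from relief of DAX-1 repression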
ssDAF12 agonist = S. stercoralis DAF-12 nuclear receptor activators, primary screen, cell-based, luminescence, HEK293, GRIP1 co-expression, lit1-tk-luc; Nuclear hormone receptor DAF-12 (Strongyloides stercoralis); 1% of 370,000 active; activation, % at 6.8 µM; HEK293 ssDAF-12/GRIP1 lit1-tk-luc reporter; % of 3 µM dafachronic acid response; AID 652126, 2013;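 active means activation above the mean over all tested compounds plus 3 SD, cut at about 0.9% in these data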;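 further: 0% = DMSO-only wells and 100% = 3 µM delta7-dafachronic acid wells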
DAX1 inh-2 = DAX1 (NR0B1) inhibitors, primary screen, cell-based, HEK293, Gal4-DAX1, luciferase luminescence; Nuclear receptor subfamily 0 group B member 1 (Homo sapiens), P51843; HEK293 Gal4-DAX1 luciferase reporter; inhibition, % at 6.75 µM; 0.99% of 340,000 active;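 active means inhibition above the mean over all tested compounds plus 3 SD, cut at about 4.2% in these data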;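 further: 0% = DAX1-transfected cells with DMSO and 100% = empty-vector control cells with DMSO; inhibition shows as a rise in luminescence from relieved DAX1 repression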
Target sequence (P51843 207-470 limits assumed): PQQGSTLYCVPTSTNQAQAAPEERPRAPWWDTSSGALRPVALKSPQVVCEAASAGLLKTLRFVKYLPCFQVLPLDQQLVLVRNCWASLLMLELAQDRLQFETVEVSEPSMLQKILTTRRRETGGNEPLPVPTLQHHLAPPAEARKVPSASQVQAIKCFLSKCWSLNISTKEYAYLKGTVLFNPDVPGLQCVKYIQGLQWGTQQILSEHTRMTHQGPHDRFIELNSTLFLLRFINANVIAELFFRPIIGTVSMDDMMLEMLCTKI
hgDAF-12 ag = H. glycines DAF-12 receptor agonists, primary screen, cell-based, luminescence, HEK293, GAL4 fusion, UAS-luciferase. 1.8% of 370,000 active. activation, % at 6.8 µM. HEK293 GAL4-hgDAF12 UAS-luciferase reporter, agonist luminescence; normalized to butyrate control. AID 687014, 2013;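 active means activation above a cutoff set at the mean of all screened compounds plus 3 SD, cut at about 10% in these data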;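 further: 0% = DMSO wells and 100% = sodium butyrate wells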
hcDAF-12 act = H. contortus DAF-12 nuclear receptor activators, primary screen, cell-based, luminescence, HEK293, lit1-tk-luc reporter; 1.4% of 370,000 active; AID 652067, 2013; activation, % at 6.8 µM; HEK293 hcDAF-12 lit1-tk-luc reporter; 0% DMSO, 100% Δ7-dafachronic acid;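 active means activation above the mean of all tested compounds plus 3 SD, cut at about 5.5% in these data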;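 further: 100% = response to 3 µM Δ7-dafachronic acid high control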
SMARCA2 act = SMARCA2 (BRM) function activators, primary screen, cell-based, luminescence, high throughput | MG213 cells, MMTV-luciferase reporter, dexamethasone, overnight | activation, % at 9.1 µM | 1% of 370,000 active | AID 652017, 2013; in the data active means activation above about 7.8%;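 further: 0% = vehicle wells and 100% = reference activator wells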
hgDAF12 ag = H. glycines DAF-12 receptor agonists, confirmation, cell-based, luminescence, HEK293, GAL4-LBD fusion; AID 743050, 2013; HEK293 GAL4-hgDAF12 luciferase reporter, agonist mode; percent of butyrate response; shares compounds with hgDAF-12 ag; 80% of 3,300 active; activation, % at 6.8 µM;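 active means mean activation over triplicate wells above the hit cutoff derived from the earlier primary screen, cut at about 11% in these data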;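 further: 0% = DMSO low control and 100% = 2 mM sodium butyrate high control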
LXRb DAF12 ctr = LXR agonists, Gal4 luciferase reporter, confirmation, counter-screen for hgDAF-12 agonist project, cell-based, luminescence, HEK293, H. glycines campaign; shares compounds with hgDAF-12 ag; 3,300 tested, under 10 active; activation, % at 6.8 µM; 24 h;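 active means mean activation of the triplicate above a set limit carried over from the primary screen, none filed active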
Target sequence (P55055 whole entry, looked up, the tested form may be a part): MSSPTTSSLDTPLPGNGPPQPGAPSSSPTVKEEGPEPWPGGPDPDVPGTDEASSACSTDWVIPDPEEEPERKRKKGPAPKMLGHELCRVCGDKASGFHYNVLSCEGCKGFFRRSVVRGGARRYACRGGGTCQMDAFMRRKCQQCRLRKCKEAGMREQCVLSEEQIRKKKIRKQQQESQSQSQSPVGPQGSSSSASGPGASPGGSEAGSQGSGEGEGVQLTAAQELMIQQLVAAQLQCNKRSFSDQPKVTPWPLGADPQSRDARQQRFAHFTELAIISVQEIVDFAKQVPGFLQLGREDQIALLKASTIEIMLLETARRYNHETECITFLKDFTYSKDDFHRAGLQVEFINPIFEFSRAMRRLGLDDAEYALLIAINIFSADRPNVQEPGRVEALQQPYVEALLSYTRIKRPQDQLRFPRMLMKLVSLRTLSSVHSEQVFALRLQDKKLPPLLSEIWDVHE
Numbers without * were called inactive; . = not tested or not shown. Hits are enriched below; roughly 4.8% of the tested compounds scored in any of these assays.

SMILES | DAX1 inh-1 | ssDAF12 agonist | DAX1 inh-2 | hgDAF-12 ag | hcDAF-12 act | SMARCA2 act | hgDAF12 ag | LXRb DAF12 ctr
Cc1cnc(C(=O)Nc2ccc3c(c2)CCC3)cn1 | 4.1* | 0.5 | 0.8 | 14.2* | 3.9 | 2.5 | 16.8* | 0.7
CN(CCOc1ccccc1)CC(=O)Nc1cccc(Br)c1 | 0.2 | -1.8 | -0.3 | -0.2 | -0.6 | -1.9 | . | .
O=C(NCc1ccco1)c1cc(-c2ccccc2)on1 | 2.6 | -0.3 | 3.2 | 23.3* | 2.1 | 0.0 | 22.4* | 0.4
Cc1cc(C(=O)Nc2ccc3c(c2)CCC3)ccc1[N+](=O)[O-] | 1.2 | -0.4 | . | 14.1* | 2.2 | 1.0 | 16.6* | 0.7
Nc1ccccc1NC(=O)c1ccccc1 | 4.3* | -1.0 | 7.4* | 27.0* | 2.1 | 1.6 | 50.9* | 0.2
Fc1ccc(-c2cnn3c(-c4ccncc4)ccnc23)cc1 | 2.5 | 0.5 | 2.9 | 15.6* | 3.5 | 4.7 | 17.9* | 0.9
COc1ccc(-n2c(SCC(=O)Nc3ccc(S(=O)(=O)Nc4nccs4)cc3)nnc2-c2ccccc2)cc1 | -0.3 | -1.0 | . | -0.9 | -0.1 | -3.1 | . | .
Cc1ccc(-c2nc3ccc(C)cn3c2Cc2cccc(F)c2)cc1 | 3.6* | 0.0 | . | 14.7* | 3.5 | 5.9 | 5.1 | 0.2
Cc1ccc(C2=CCN(C)C(=O)N2c2ccc([N+](=O)[O-])cc2)cc1 | -0.1 | -1.4 | . | 4.0 | 0.5 | -4.1 | . | .
O=C(N/N=C/c1ccc(Cl)cc1)c1ccc2c(c1)OCO2 | 0.2 | -0.9 | -0.4 | 14.1* | -0.1 | 1.8 | 16.9* | 0.5
O=C(Nc1ccc2c(c1)CCC2)c1cnccn1 | 4.4* | -0.5 | 2.7 | 16.6* | 2.5 | 7.4 | 15.0* | 0.5
CC1=NN(c2ccccc2)C(=O)C1N=Nc1ccc(N)cc1 (stereo unspecified) | -3.2 | -1.1 | -3.5 | -0.1 | 1.4 | -2.2 | . | .
COc1ccccc1CN[C@@H]1CC[C@@]23CCCN2C(=O)CCC[C@H]3C1 | . | -1.1 | . | 3.8 | 1.9 | . | . | .
CCN(CC)CCCOc1nc(C)nc2c1oc1ccccc12 | 0.7 | -1.1 | 2.0 | 6.0 | 1.5 | -2.8 | . | .
C[C@@H]1CCCCO[C@H](CN(C)C(=O)C2CCCCC2)[C@@H](C)CN([C@H](C)CO)C(=O)c2cc(NS(=O)(=O)c3cccs3)ccc2O1 | -0.8 | -1.1 | . | -0.4 | -1.5 | -2.7 | . | .
CC(C)c1ccc(NC(=O)Nc2cnccn2)cc1 | 3.1 | -1.1 | -0.3 | 15.9* | 0.1 | 4.2 | 13.9* | 0.6
S=c1[nH]c(-c2ccccc2)cn1/N=C/c1cccs1 | 0.1 | 0.8 | 1.5 | 14.0* | 5.6* | -0.4 | 5.2 | 0.0
O=C(Nc1ccc2c(c1)CCC2)c1cnc(Cl)c(Cl)c1 | 2.1 | 1.1* | 2.1 | 14.8* | 3.7 | 3.4 | 19.1* | 0.6
CCN(CC)c1ccc(N=Nc2ncn[nH]2)cc1 | 1.9 | -0.5 | . | 15.1* | 3.8 | 3.6 | 9.8 | 0.4
COc1ccccc1NC(=O)O[C@@H]1CC[C@@]23CCCN2C(=O)CCC[C@H]3C1 | . | -1.0 | . | -0.1 | -0.9 | . | . | .
C/C(N)=C(/C#N)C(=O)CSc1nnc(Nc2ccccc2)s1 | 2.5 | -0.8 | 0.7 | 15.0* | 3.5 | 4.9 | 9.5 | 0.5
COC(=O)[C@]12C[C@H](CC(=O)NCc3ccccc3)C(=O)N(Cc3ccccc3)C1=C[C@H](C1CCCC1)O[C@@H]2C | 0.0 | -0.5 | . | -2.1 | -1.7 | -3.8 | . | .
CC(C)CNC(=O)OCc1cn(Cc2ccccc2Cl)nn1 | -1.2 | -0.3 | . | -6.6 | -3.6 | -1.6 | . | .
CC(=O)Nc1ccc(/C=N/NC(=O)c2cc(-c3ccco3)nc3ccccc23)cc1 | -0.8 | -0.1 | 3.5 | -0.1 | 0.9 | -1.6 | . | .
O=C(Nc1cccc2ccccc12)OCc1ccccc1 | 1.0 | -0.2 | 1.1 | 16.9* | 2.6 | -0.4 | 6.0 | 0.1
SMILES | DAX1 inh-1 | ssDAF12 agonist | DAX1 inh-2 | hgDAF-12 ag | hcDAF-12 act | SMARCA2 act | hgDAF12 ag | LXRb DAF12 ctr
CCCC(=O)Nc1nc2ccc(S(N)(=O)=O)cc2s1 | -0.2 | -0.3 | 1.0 | 2.5 | 3.5 | 2.1 | . | .
O=C(COC(=O)c1ccccc1Br)NCCC1=CCCCC1 | 0.6 | -1.0 | 2.4 | 4.8 | -0.1 | 6.6 | . | .
Cc1cc(NC(=O)c2ccc(-c3ccccc3[N+](=O)[O-])o2)no1 | 1.2 | -0.7 | 0.1 | 3.7 | -0.5 | 3.6 | . | .
COC(=O)[C@]12C[C@H](CC(=O)NCC34CC5CC(CC(C5)C3)C4)C(=O)N(Cc3ccco3)C1=C[C@H](C1CCCC1)O[C@@H]2C | -1.1 | -0.3 | . | -2.5 | -2.8 | -2.2 | . | .
OC(c1ccccc1)c1nc(/C=C/c2ccccc2)cs1 (stereo unspecified) | 3.3 | -1.1 | . | 15.7* | 4.7 | 3.2 | 11.3* | 0.3
CCOC(=O)Nc1ccc2c(c1)[C@]1(CC(=O)N(CC(C)C)C1c1ccccc1)C(=O)N2C (stereo partly specified) | 0.0 | -1.0 | . | 2.8 | 0.7 | -2.0 | . | .
O=C(NC(=S)Nc1ccccc1)c1cccs1 | 0.8 | 0.7 | 4.5* | 15.3* | 4.1 | 4.6 | 17.3* | 0.5
COc1cc(-c2c(C(=O)c3ccccc3)[nH]c(N)c2C(=O)NCCc2c[nH]c3ccccc23)ccc1F | -0.8 | -1.0 | . | -2.3 | -0.5 | 2.1 | . | .
O=C(NCc1ccco1)c1cc(-c2cccs2)on1 | 0.6 | -0.8 | 3.3 | 23.3* | 3.4 | -1.7 | 21.8* | 0.2
CC1SC(C)C(=O)N(CC(=O)Nc2ccc3c(c2)OCO3)C1=O (stereo unspecified) | -1.5 | -1.4 | 0.8 | 14.0* | 0.1 | 1.5 | 2.9 | 0.1
C=CCNC(=O)CN(C(=O)c1csc2ccc(Cl)cc12)c1cccc(Br)c1 | 0.1 | -0.6 | . | -1.1 | 1.4 | -4.5 | . | .
O=C1C(Nc2ccccc2)=C2CCCC=C2N1c1ccccc1 | 4.2* | 0.1 | 2.3 | 13.5* | 5.4 | 6.6 | 2.6 | 0.1
COC(=O)c1ccc(-c2ccc(Cl)cc2)nc1C | 4.3* | 0.3 | 2.1 | 14.5* | 4.8 | 2.7 | 20.0* | 0.9
